# Several values for one entry are separate records, joined by “and”; a condition that tells them apart may be missing. Equal entries are not always repeated. Compounds without any hit were thinned out: in the full panel of roughly 83,000, 20% have a hit.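 Growth was measured after 48 h exposure to one concentration of compound in 96-well plates. Values under 10 count as active.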 A number with no mark means an inactive call.
# Tested on: EKVX NSCLC
# Experiment: NCI-60 one-dose screen, 48 h (100 = growth as untreated, 0 = no growth, -100 = all killed)
# Conditions: 10 µM unless noted
row,SMILES,growth
1,N#Cc1ccc(/C=C/C(=O)c2ccccc2)cc1,95.9% and 111%
2,COc1ccc(COC=O)cc1,109%
3,O=[N+]([O-])c1ccc(N/N=C/C2CCCCCC2)c([N+](=O)[O-])c1,84.9%
4,COC(=O)C(Cc1cn(C(C)=O)c2ccccc12)P(=O)(OC)OC (centres undefined),90.6%
5,CCOCCC(=O)O,98.8%
6,Cc1ccc(N)cc1S(=O)(=O)O,109% and 105%
7,CCOC(=O)c1ccc(C(=N)N)cc1,103%
8,Cc1cc(-c2ccc(N=Nc3c(C)nn(-c4ccc(S(=O)(=O)O)cc4)c3O)c(C)c2)ccc1N=Nc1ccc(O)c(C(=O)O)c1,104%
9,CC(=O)c1cccc(OC(=O)c2ccccc2)c1,110%
10,O=C(O)/C=C/C=C/c1ccccc1,100%
11,CCOC(=N)c1ccc(C(=N)OCC)cc1,90.2%
12,CN(C)C(=N)N=C(N)N,113%
13,N=C(N=C(N)N)N1CCOCC1,103% and 105%
14,COc1cc([C@@H]2c3cc4c(cc3[C@H](O)[C@H]3COC(=O)[C@@H]23)OCO4)cc(OC)c1OC,28.6% and 35.4%
15,O=C1C=CC(=O)N1Cc1ccco1,103%
16,S=c1ccc2ccccc2[nH]1,107% and 103%
17,Clc1ccc(/C=C/c2ccc3ccccc3n2)cc1,57.6% and 58.7% and 66.2%
18,COc1ccc(CCl)c(C)c1OC,104%
19,O=C1c2ccccc2C(c2ccccc2)C1c1ccccc1 (centres undefined),80.2%
20,COc1ccc2oc3c(ccc[n+]3C)c(=O)c2c1,93.3%

row,SMILES,growth
1,CCc1ccccc1-n1[nH]c(C)c(C=N)c1=O,104%
2,C/C=C/C(=O)OCCCCCCCCCCCC,111%
3,N#Cc1c[nH]n2ccnc12,90.3%
4,CCCCCc1cc[n+](CC(=O)c2ccccc2)cc1,90.4%
5,O=[N+]([O-])c1ccc(N2CCN=N2)cc1,85.7%
6,CCOc1ccc(/C=C\C(=O)O)cc1,115%
7,O=C(c1ccc(Cl)cc1)C1C(c2ccccc2)C1[N+](=O)[O-] (centres undefined),105%
8,CNc1ccc(O)cc1,80.1%
9,O=C1c2cccnc2-c2ncccc21,99.6% [100 µM]
10,Cc1c(Cl)cc(Cl)c(N)c1Cl,103%
11,Cc1cc(NC(=O)NC(=O)c2ccccc2N(C)C)ccc1Oc1ncc(Br)cn1,47.7% and 42.5%
12,CC(C)(C)C1=CC(=O)C(C(C)(C)C)=CC1=O,97.6% and 108%
13,OCc1ccccc1F,110%
14,O=C(O)C1CSCN1 (centres undefined),102% and 101%
15,O=[N+]([O-])c1cccc(N=Cc2ccccc2)c1,102%
16,Cc1cc(O)c(C(C)C)cc1N=O,101% and 102%
17,CS(=O)(=O)OCC1NC(=O)C(COS(C)(=O)=O)NC1=O (centres undefined),98.9% and 89.2%
18,CCCC(=O)Oc1ccc2ccccc2c1,101%
19,O=C(O)c1cccc(Br)c1,105% and 101%
